Values joined by “and” are separate entries in the source; they are usually repeats but may differ in a detail not shown here. Equal values may be shown once. Among all 5,500 compounds or so, about 2,000 (36%) were called active. Another 18% or so got no clear call; they are omitted. Rule as the data show it: active = normalized growth mostly below about 0.91 (no sharp cut-off); inconclusive = no clear call, values can overlap the other calls; inactive = mostly above about 0.92. The list shows a part of the results.
Experiment: chemical genetic growth profiling, strain panel (AID 1159580);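 also: tested at 20 µM; growth read once vehicle control cultures reached saturation at 30 °C; 1 = growth at the plate median or of vehicle wells; lower values mean less growth of the strain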
Conditions: S. cerevisiae deletion strains, growth OD

Measured: normalized growth

C=C1CC[C@H](O)C/C1=C/C=C1\CCC[C@]2(C)C([C@H](C)/C=C/[C@H](C)C(C)C)CC[C@@H]12 (stereo not given in full)
inactive: locus YAL013W, strain DEP1, active compounds read low 0.977 | locus YAL021C, strain ccr4, active compounds read low 1.05 | locus YAL026C, strain drs2, active compounds read low 1 | locus YAL030W, strain snc1, active compounds read low 1.02 | locus YBL061C, strain skt5, active compounds read low 1.02 | locus YBR009C, strain hhf1, active compounds read low 0.991 | locus YBR021W, strain FUR4, active compounds read low 1.04 | locus YBR023C, strain chs3, active compounds read low 0.998 | locus YBR171W, strain sec66, active compounds read low 1.01 | locus YBR229C, strain ROT2, active compounds read low 0.944 | locus YBR231C, strain swc5, active compounds read low 0.995 | locus YBR279W, strain paf1, active compounds read low 1.01 | locus YCL011C, strain gbp2, active compounds read low 1.02 | locus YCL016C, strain dcc1, active compounds read low 0.995 | locus YCL029C, strain bik1, active compounds read low 0.968 | locus YCL069W, strain vba3, active compounds read low 1.01 | locus YCR088W, strain abp1, active compounds read low 1.03 | locus YDL005C, strain med2, active compounds read low 1 | locus YDL035C, strain GPR1, active compounds read low 0.929 | locus YDL040C, strain nat1, active compounds read low 1.02 | locus YDL074C, strain BRE1, active compounds read low 0.961 | locus YDL101C, strain DUN1, active compounds read low 0.976 | locus YDL185W, strain tfp1, active compounds read low 0.981 | locus YDL192W, strain arf1, active compounds read low 0.976 | locus YDR001C, strain nth1, active compounds read low 1.03 | locus YDR069C, strain doa4, active compounds read low 1.03 | locus YDR101C, strain arx1, active compounds read low 0.948 | locus YDR137W, strain rgp1, active compounds read low 0.939 | locus YDR150W, strain NUM1, active compounds read low 0.977 | locus YDR159W, strain sac3, active compounds read low 1.02 | locus YDR162C, strain NBP2, active compounds read low 0.863 | locus YDR195W, strain ref2 1.03 | locus YDR297W, strain sur2, active compounds read low 1.01 | locus YDR318W, strain mcm21, active compounds read low 0.98 | locus YDR334W, strain swr1, active compounds read low 1.03 | locus YDR335W, strain msn5, active compounds read low 1.03 | locus YDR388W, active compounds read low 0.977 | locus YDR392W, strain spt3, active compounds read low 0.911 | locus YDR502C, strain sam2, active compounds read low 0.998 | locus YEL003W, strain gim4, active compounds read low 1.03 | locus YEL037C, strain rad23, active compounds read low 1.01 | locus YEL061C, strain CIN8 (second series), active compounds read low 1.03 | locus YEL061C, strain CIN8, active compounds read low 0.982 | locus YER015W, strain faa2, active compounds read low 1.01 | locus YER016W, strain bim1, active compounds read low 1.02 | locus YER110C, active compounds read low 0.977 | locus YER111C, strain swi4, active compounds read low 0.996 | locus YER155C, strain BEM2 (second series), active compounds read low 1.06 | locus YER155C, strain BEM2, active compounds read low 0.997 | locus YER167W, strain BCK2, active compounds read low 0.999 | locus YFR010W, strain ubp6, active compounds read low 1.02 | locus YGL078C, strain dbp3, active compounds read low 0.972 | locus YGL086W, strain mad1, active compounds read low 0.958 | locus YGL167C, strain pmr1, active compounds read low 1.03 | locus YGL173C, strain kem1, active compounds read low 1.04 | locus YGL227W, strain vid30, active compounds read low 1.01 | locus YGL240W, strain doc1, active compounds read low 1.03 | locus YGL248W, strain PDE1, active compounds read low 0.978 | locus YGL253W, strain hxk2, active compounds read low 0.989 | locus YGR078C, strain PAC10, active compounds read low 0.974 | locus YGR135W, strain pre9, active compounds read low 1.03 | locus YGR252W, strain gcn5, active compounds read low 1.08 | locus YHR013C, strain ard1, active compounds read low 1.07 | locus YHR027C, strain rpn1, active compounds read low 1.03 | locus YHR030C, strain SLT2, active compounds read low 0.998 and 0.979 | locus YHR079C, strain IRE1 (second series), active compounds read low 0.964 | locus YHR079C, strain IRE1, active compounds read low 0.997 | locus YHR094C, strain hxt1, active compounds read low 0.978 | locus YHR129C, strain ARP1, active compounds read low 0.988 | locus YHR142W, strain chs7, active compounds read low 1 | locus YHR200W, strain rpn10, active compounds read low 0.981 | locus YIL066C, strain RNR3, active compounds read low 0.968 | locus YIL073C, strain SPO22, active compounds read low 0.994 | locus YIL125W, strain kgd1, active compounds read low 0.98 | locus YIR030C, strain dcg1, active compounds read low 0.984 | locus YJL092W, strain hpr5, active compounds read low 1.02 | locus YJL095W, strain BCK1 (second series), active compounds read low 1.02 | locus YJL095W, strain BCK1, active compounds read low 0.959 and 1 | locus YJL115W, strain asf1, active compounds read low 1.02 | locus YJL129C, strain trk1, active compounds read low 1.02 | locus YJL134W, strain LCB3, active compounds read low 0.982 | locus YJL154C, strain vps35, active compounds read low 1.03 | locus YJL164C, strain tpk1, active compounds read low 1.01 | locus YJL166W, strain qcr8, active compounds read low 1 | locus YJL168C, strain set2, active compounds read low 0.991 | locus YJL187C, strain SWE1 (second series), active compounds read low 0.965 | locus YJR043C, strain POL32, active compounds read low 0.956 | locus YJR066W, strain TOR1, active compounds read low 0.891 | locus YJR075W, strain HOC1, active compounds read low 0.979 | locus YKL009W, strain mrt4, active compounds read low 0.935 | locus YKL068W, active compounds read low 0.994 | locus YKL085W, strain MDH1 (second series), active compounds read low 0.993 | locus YKL085W, strain MDH1, active compounds read low 0.993 | locus YKL160W, strain elf1, active compounds read low 1.01 | locus YKR001C, strain vps1, active compounds read low 0.949 | locus YKR026C, strain gcn3, active compounds read low 1.02 | locus YKR091W, strain srl3, active compounds read low 1.01 | locus YLL001W, strain dnm1, active compounds read low 1.02 | locus YLL026W, active compounds read low 1.01 | locus YLL041C, strain sdh2, active compounds read low 1.03 | locus YLR027C, strain aat2, active compounds read low 1.01 | locus YLR039C, strain RIC1, active compounds read low 0.777 | locus YLR058C, strain SHM2, active compounds read low 0.978 | locus YLR102C, strain apc9, active compounds read low 0.991 | locus YLR113W, strain HOG1, active compounds read low 1.02 | locus YLR221C, strain rsa3, active compounds read low 1.02 | locus YLR258W, strain gsy2, active compounds read low 1.01 | locus YLR262C, strain YPT6 (second series), active compounds read low 0.907 | locus YLR262C, strain YPT6, active compounds read low 0.758 | locus YLR268W, strain sec22, active compounds read low 0.937 | locus YLR320W, strain mms22, active compounds read low 0.987 | locus YLR330W, strain CHS5, active compounds read low 0.984 | locus YLR342W, strain FKS1 (second series), active compounds read low 0.991 | locus YLR342W, strain FKS1, active compounds read low 1.01 | locus YLR357W, strain rsc2, active compounds read low 1.05 | locus YLR370C, strain arc18, active compounds read low 1.04 | locus YLR371W, strain rom2, active compounds read low 1.01 | locus YLR384C, strain iki3, active compounds read low 1.02 | locus YLR418C, strain cdc73, active compounds read low 0.985 | locus YML016C, strain PPZ1, active compounds read low 0.984 | locus YML032C, strain rad52, active compounds read low 0.979 | locus YML120C, strain ndi1, active compounds read low 1.03 | locus YML124C, strain tub3, active compounds read low 0.985 | locus YMR058W, strain fet3, active compounds read low 1 | locus YMR078C, strain ctf18, active compounds read low 0.984 | locus YMR125W, strain sto1, active compounds read low 1.02 | locus YMR129W, active compounds read low 1.02 | locus YMR205C, strain PFK2, active compounds read low 1.02 | locus YMR223W, strain ubp8, active compounds read low 1.01 | locus YMR231W, strain pep5, active compounds read low 1 | locus YMR263W, strain SAP30, active compounds read low 0.976 | locus YMR307W, strain GAS1, active compounds read low 0.923 | locus YNL067W, strain RPL9B, active compounds read low 0.982 | locus YNL071W, strain lat1, active compounds read low 0.983 | locus YNL183C, strain NPR1, active compounds read low 0.98 | locus YNL209W, strain ssb2, active compounds read low 1.01 | locus YNL233W, strain BNI4, active compounds read low 0.993 | locus YNL248C, strain rpa49, active compounds read low 1.02 | locus YNL250W, strain rad50, active compounds read low 0.993 | locus YNL271C, strain bni1, active compounds read low 0.967 | locus YNL298W, strain CLA4, active compounds read low 0.969 | locus YNL307C, strain MCK1, active compounds read low 0.989 | locus YNL322C, strain KRE1 (second series), active compounds read low 1.03 | locus YNL322C, strain KRE1, active compounds read low 0.999 | locus YNR049C, strain mso1, active compounds read low 1.02 | locus YNR052C, strain pop2, active compounds read low 0.981 | locus YOL006C, strain TOP1, active compounds read low 0.967 | locus YOL012C, strain htz1 1.45 | locus YOL147C, strain pex11, active compounds read low 0.993 | locus YOR001W, strain rrp6, active compounds read low 1 | locus YOR061W, strain CKA2, active compounds read low 0.953 | locus YOR069W, strain VPS5, active compounds read low 0.98 | locus YOR070C, strain gyp1, active compounds read low 1.01 | locus YOR080W, strain dia2, active compounds read low 1.01 | locus YOR083W, strain WHI5, active compounds read low 0.985 | locus YOR106W, strain vam3, active compounds read low 1.04 | locus YOR136W, strain idh2, active compounds read low 0.981 | locus YOR144C, strain elg1, active compounds read low 0.989 | locus YOR184W, strain ser1, active compounds read low 0.939 | locus YOR231W, strain MKK1, active compounds read low 1.02 | locus YOR265W, strain rbl2, active compounds read low 1.01 | locus YOR270C, strain vph1, active compounds read low 0.873 | locus YOR290C, strain snf2, active compounds read low 1.02 | locus YOR316C, strain cot1, active compounds read low 0.978 | locus YPL051W, strain arl3, active compounds read low 1.01 | locus YPL055C, strain LGE1, active compounds read low 1.01 | locus YPL078C, strain atp4, active compounds read low 1.01 | locus YPL106C, strain sse1, active compounds read low 1.09 | locus YPL240C, strain hsp82, active compounds read low 1.01 | locus YPL256C, strain CLN2, active compounds read low 1.01 | locus YPR119W, strain clb2, active compounds read low 0.982 | locus YPR141C, strain kar3, active compounds read low 0.981 | locus YPR163C, strain tif3, active compounds read low 0.992 | locus YPR167C, strain met16, active compounds read low 0.985 | strain wtn01, active compounds read low 0.981

Source: PubChem BioAssay AID1159580 (chemical genetic matrix, 2015)
